DT40 TDP1 no CPT = qHTS for Inhibitors of human tyrosyl-DNA phosphodiesterase 1 (TDP1): qHTS in cells in absence of CPT | DT40 Tdp1-/- hTDP1 cells, no CPT, ATP luminescence, 48 h | AID 686978, 2013 | 15% of 420,000 active | Potency, µM (series often up to 46.2 µM), actives largely listed as inhibitors; further: nearly all actives have a fitted effect of over 55% in size
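Stably hTDP1-transfected Tdp1-null chicken DT40 cells were treated with library compounds minus camptothecin and grown for at least 48 hr at 37 °C, after which cellular ATP was quantified by luminescence.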
HT1080 IDH1KD tx = qHTS for induction of synthetic lethality in tumor cells producing 2HG: qHTS for the HT-1080-IDH1KD cell line. Potency, µM (doses to about 46.1 µM), most hits filed as cytotoxic. HT-1080 IDH1 knockdown viability, ATP luminescence, 48 h. 2% of 360,000 active
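HT-1080-IDH1KD cells (IDH1 knocked down), 750/well in RPMI with 5% FBS, treated with compound 48 h at 37 degrees C. Viability by CellTiter-Glo luminescence, normalised to DMSO and no-cell wells; concentration-response curves classed.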
IL1B secr inh = qHTS for Inhibitors of Inflammasome Signaling: IL-1-beta AlphaLISA Primary Screen; THP-1 LPS/ATP IL-1B secretion, AlphaLISA, 16 h; hits give low values; activity change, % at 57.5 µM; 4.7% of 360,000 active; AID 743279, 2014; in the data active means activity change below about -50%; inconclusive means mostly about -30% to -49%
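THP-1 cells pretreated 1 hr with compounds (up to 57.5 uM final), then stimulated with LPS (250 ng/mL final) plus ATP (1.25 mM final); secreted IL-1B measured by AlphaLISA after 16 hr, decreased signal indicating inhibition.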
TDP1 cell CPT = qHTS for Inhibitors of human tyrosyl-DNA phosphodiesterase 1 (TDP1): qHTS in cells in presence of CPT; AID 686979, 2013; chicken DT40 Tdp1-/-;hTDP1 cells + 20 nM CPT, ATP luminescence, 48 h; Potency, µM (highest dose often 46.2 µM), actives largely listed as inhibitors; 12% of 420,000 active; further: nearly all actives have a fitted effect of over 55% in size
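Chicken DT40 Tdp1-/- cells stably complemented with human TDP1 were seeded at 400 cells/well in medium containing 20 nM camptothecin, exposed to pin-transferred compounds, and grown at 37 °C for at least 48 hr. Viability was read as ATP luminescence.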
HT1080-NT tox = qHTS for induction of synthetic lethality in tumor cells producing 2HG: qHTS for the HT-1080-NT fibrosarcoma cell line. Potency, µM (doses to about 46.1 µM), hits mostly cytotoxic. HT-1080-NT fibrosarcoma viability, CellTiter-Glo ATP luminescence, 48 h. 1.6% of 360,000 active. AID 686970, 2013;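 further: NT is the 2HG producing partner of a matched IDH1 knockdown line; nearly all actives have a fitted effect of over 55% in size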
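750 cells/well, RPMI + 5% FBS; 2 h settle, compound pin-transfer, 48 h at 37 degrees C. CellTiter-Glo 10 min RT, luminescence. Normalized to DMSO and media-only wells.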
A number is an active result; 0 = inactive; ? = inconclusive; - = no result shown; ! = not active in a repeat; [ ] = another dose, or the depositor's remark. Hits are enriched below; roughly 19% of the tested compounds scored in any of these assays. Unless noted, the call rests on the fitted dose curve; in most records, active means well fitted curve in the direction sought with a large enough effect; inconclusive means small, poorly fitted or top-dose-only effect, or another doubt; inactive means no such curve, though single readings can be large; an effect the other way counts as inactive or inconclusive.

SMILES | DT40 TDP1 no CPT | HT1080 IDH1KD tx | IL1B secr inh | TDP1 cell CPT | HT1080-NT tox
Fc1ccccc1NC(=S)NCCc1ccccc1 | 9.2µM | 0 | 0 | 7.3µM | 0
COc1cc(/C=N/NC(=O)c2cc(-c3cccc(OC(C)C)c3)nc3ccccc23)ccc1O | 2.1µM | ? | 0 | ? | ?
N[C@H](CS)C(=O)O | 0 | - | - | 0 | -
COc1cc(O)c(C(CCN2CCN(c3ccccc3)CC2)c2ccc3c(c2)OCO3)c(OC)c1 (centres undefined) | 16µM | 0 | ? | 23µM | 0
COc1ccc(OC)c(S(=O)(=O)NCCS(=O)(=O)N2CCN(c3ccccc3)CC2)c1 | 16µM! | 0 | 0 | 21µM! | 0
O=C(c1ccc(C(F)(F)F)cc1)N(Cc1cc2ccc(F)cc2nc1N1CCOCC1)C1CC1 | ? | - | - | 0[9.04 µM] | -
O=S(=O)(Nc1cccc(-c2cn3ccsc3n2)c1)c1ccc(F)cc1 | ? | 0 | 0 | ? | 0
Cc1ccc(/C=N/Nc2nnc(Cl)c3ccccc23)cc1 | 20.6µM | 0 | -62.0 | 23.1µM | 0
Cn1c(=O)c2c(ncn2CC(=O)OCCCC(=O)c2ccc(Br)cc2)n(C)c1=O | 6.5µM | 0 | 0 | 18µM | 0
O=C(CCCn1c2ccccc2c(=O)c2ccccc21)Nc1cccc(Cl)c1 | 16µM | - | - | ? | -
O=C(CC1(O)C(=O)Nc2cc(Cl)cc(Cl)c21)c1ccncc1 (centres undefined) | ? | ? | -100 | ? | 0
Cc1ccc2ccc(S(=O)(=O)NCc3ccccn3)cc2c1 | ? | 0 | 0 | ? | 0
CCOc1cccc(C(=O)NC(=S)Nc2ccc3c(c2)OCCO3)c1 | ? | 0 | -54 | 0 | 0
CCOC(=O)c1cc(C(=O)NC(C)c2ccccc2)c(C)[nH]c1=O (centres undefined) | 0 | 0 | 0 | 0 | 0
COc1ccccc1CNC(=O)C1CCCN(S(=O)(=O)c2ccc3c(c2)CC(C)N3C(C)=O)C1 (centres undefined) | 0 | 0 | 0 | 0 | 0
Cc1ccc(NC(=S)N2CCN(Cc3ccc4c(c3)OCO4)CC2)c(C)c1 | 0 | 0 | 0 | 0 | 0
O=C(CCNC(=O)C1CCN(S(=O)(=O)c2ccccc2)CC1)NCc1ccc(Cl)cc1 | ? | 0 | 0 | 0 | 0
CC(C)N1C(=O)/C(=C\c2nc3ccccc3c(=O)[nH]2)c2ccccc21 | 29.1µM | ? | -99.9 | ? | ?
CCCCCCCCCCCC(=O)c1c(O)cccc1O | ? | 0 | 0 | ? | 0
N#CC1=C(N)Oc2cc(N)ccc2C1c1cc(Br)cs1 (centres undefined) | ? | 2.9µM | -66 | ? | 2.1µM
COc1cc(C(=O)NCC(c2cccs2)N2CCc3ccccc32)cc(OC)c1OC (centres undefined) | 21µM | 0 | ? | ? | 0
CC1=NNC(=O)/C1=C\c1cn(-c2ccccc2)nc1-c1cccs1 | 2.59µM | 8.2µM | -96.2 | 2.59µM | 8.2µM
